We go through 7 compounds from PubChem BioAssay (NCATS).

Results filed as inconclusive are left out. The source made the active and inactive calls. Unless noted, calls follow the shape of the dose curve; as a rule, active = well fitted curve in the direction sought with a large enough effect; inconclusive = small, poorly fitted or top-dose-only effect, or another doubt; inactive = no such curve, though single readings can be large; an effect the other way counts as inactive or inconclusive.

Assay [1] deals with Lysosomal acid glucosylceramidase (Homo sapiens) (UniProt P04062). In words: Glucocerebrosidase-p2 (AID 348; in the data active = potency below about 10 µM; also: potency is read from the fitted curve at half-maximal effect). The settings on record: purified GBA, blue fluorogenic substrate, 40 min. The method, boiled down:
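Normal human glucocerebrosidase (0.2 nM) with blue fluorogenic substrate (80 uM final) in citrate/phosphate pH 5.9 with 10mM sodium taurocholate, 0.01% tween-20; 40 min RT, NaOH/glycine stop; fluorescence Ex 365/Em 440; AC50 from a titration from 0.6 nM upwards.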

The nature of assay [2]: AP1 Signaling Pathway (AID 357; active = well fitted curve in either direction with a large enough effect, not every such curve was filed as active;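 also: ME-180 reporter cells stimulated with EGF at its EC50 level; % is scaled to controls: 0 for no effect and ±100 for the full control effect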). The settings on record: ME-180 AP-1-bla reporter, EGF-induced, beta-lactamase ratio, 5 h; at 7.69 µM (top of the series) unless noted. The essentials: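 A ratiometric CCF4 readout (405 nm excitation; 460 and 530 nm emission) quantified AP-1-driven beta-lactamase in ME-180 cells after 5 h with compound and EC50 EGF; AC50 values were derived for activators and inhibitors.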

For assay [3], the target named is Cytochrome P450 1A2 (Homo sapiens) (UniProt P05177). In words: p450-cyp1a2 (AID 410; calls by dose curve; also: potency is read from the fitted curve at half-maximal effect). The essentials: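 O-Demethylation of luciferin 6' methyl ether by human CYP1A2 is monitored as luciferase luminescence. Substrate sits at Km (100uM); enzyme is 20nM. Values are scaled to 57 uM furafylline as maximal inhibition.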
Assay [4] can be described thus: NFAT Signaling Pathway (AID 444; active = well fitted curve in either direction with a large enough effect, not every such curve was filed as active;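 also: carbachol stimulus at about its EC50 of 1 µM final; % is scaled to controls: 0 for no effect and ±100 for the full control effect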). The settings on record: Jurkat NFAT-bla M1, carbachol, beta-lactamase ratio, 5 h; at 7.69 µM (top of the series) unless noted. The essentials: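 Jurkat cells with NFAT-driven β-lactamase reporter and co-expressed M1 receptor, stimulated with carbachol (final 1 uM, ~EC50), compound titration, 5 h at 37 °C. CCF4 loaded 1 h at RT; 460/530 nm ratio gave %activity and AC50.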

A short description of assay [5]: Stat Signaling Pathway (AID 446; active = well fitted curve in either direction with a large enough effect, not every such curve was filed as active;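 also: ME-180 cervical cancer cells given 40 pM IL-6 alongside compound; SIE-controlled beta-lactamase reporter measured as 460/530 nm FRET emission ratio; % is scaled to controls: 0 for no effect and ±100 for the full control effect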). The settings on record: ME-180 SIE beta-lactamase reporter, IL-6 stimulated, 5 h; at 7.69 µM (top of the series) unless noted. The method, boiled down:
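Normalization used AC90 stimulation (300 pM IL-6) and AC90 inhibition (125 nM pan-JAK inhibitor at 40 pM IL-6). The underlying signal is SIE-driven beta-lactamase in ME-180 cells after 5 h IL-6 exposure with compound.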

Assay [6] has as its target Glucocorticoid receptor (Homo sapiens) (UniProt P04150). In words: GR-GFP Redistribution (AID 450;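 active = compounds whose dose series gives a full or clear partial fitted curve of increased nuclear translocation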; also: potency is read from the fitted curve at half-maximal effect). The settings on record: U2OS GR-GFP nuclear translocation, laser cytometry, 2 h.
Assay [7] has the same target. Briefly: GR-EFC Redistribution (AID 451; calls by dose curve; also: potency is read from the fitted curve at half-maximal effect). The settings on record: CHO-K1 GR-EFC translocation, beta-gal luminescence, 2 h. The method, boiled down: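 CHO-K1 cells expressing nuclear EA and GR-ED fragments of b-gal; compounds titrated up to 46 uM final, 2 h at 37 C. GR nuclear translocation read as complemented b-gal luminescence after 1 h RT detection.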
Assay [8] has as its target Mitogen-activated protein kinase 10 (Mus musculus) (UniProt Q61831). In words: JNK3 AlphaScreen Assay (AID 530; active = well fitted curve in either direction with a large enough effect, not every such curve was filed as active;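 also: kinase came from lysate of stimulated human HepG2 cells; signal reports phosphorylation of biotinylated GST-cJun 1-79 at Ser73 with 10 µM ATP; % is scaled to controls: 0 for no effect and ±100 for the full control effect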). The essentials: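 Activity was read by AlphaScreen after JNK3-containing HepG2 lysate (cytokine pre-activated) phosphorylated biotinylated GST-cJun with 10 uM ATP at room temperature. Phospho-Ser73 cJun antibody with Protein-A acceptor beads provided detection.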
On the technique in general: In Alpha technology, singlet oxygen from a donor bead excites a nearby acceptor bead.

Assay [9] addresses 3',5'-cyclic-AMP phosphodiesterase 4B (Homo sapiens) (UniProt Q07343). In words: qHTS Assay for Inhibitors of PDE-IV (AID 607; active = well fitted activation curve with a large enough effect in the main read-out, with a control signal flat, not every such curve was filed as active; also: % of control where 0% means no effect). The method, boiled down: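 HEK293 ACTOne cells with CNG channel (1000/well), endogenous PDE4; membrane potential dye, compounds up to 22.9 uM final. Fluorescence Ex 535/Em 590; RO 20-1724 (100 uM final) as reference.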
The target in assay [10] is Cytochrome P450 3A4 (Homo sapiens) (UniProt P08684). In words: qHTS Assay for Activators of Cytochrome P450 3A4 (AID 885). Also: nearly all actives have a fitted effect of over 65% in size. Also: potency is read from the fitted curve at half-maximal effect. The essentials: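 Human CYP3A4 dealkylates Luciferin-PPXE to luciferin, which luciferase detection converts to light. Substrate was at its KM (25uM), buffer 200mM KPO4, reaction 60 min at RT.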
In general terms: In qHTS, concentration-response curves come from the screen itself.

The nature of assay [11]: qHTS Assay for Lipid Storage Modulators (AID 1519; calls by dose curve). The settings on record: Drosophila S3 cells, BODIPY lipid droplet/cell ratio, laser cytometry, cells loaded with oleic acid; for activity change, negative = inhibition: at 57.5 µM (top of the series). The method, boiled down: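 Cells seeded at 5,000 per well were treated with compounds over a concentration series and loaded with oleic acid (400 uM, as added). Lipid droplet fluorescence (488 nm excitation, 500-530 nm channel) was read by laser-scanning cytometry and normalized to 20 uM Triacsin C.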

The target of assay [12] is Dual specificity protein kinase CLK4 (Homo sapiens) (UniProt Q9HAZ1). Briefly: qHTS Assay for Inhibitors of CDC-like Kinase 4 (Kinase-Glo Assay) (AID 1770). Also: % is scaled to controls: 0 for no effect and ±100 for the full control effect; nearly all actives have a fitted effect of over 65% in size. The essentials:
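Substrate mix (RS peptide 100 uM, ATP 1 uM) dispensed, compound pinned in, then Clk4 added to 25 nM final. Incubated 4.5 h at RT; Kinase-Glo reagent added, luminescence read after 5 min.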

The target is the same in assay [13]. In words: qHTS Assay for Inhibitors of CDC-like Kinase 4 (ADP-FP Assay) (AID 1795).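 Also: recombinant human CLK4 phosphorylating RS repeat peptide at 1 µM ATP; % is scaled to controls: 0 for no effect and ±100 for the full control effect; nearly all actives have a fitted effect of over 60% in size.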 The method, boiled down: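 Clk4 6.25 nM; RS peptide 100 uM; ATP 1 uM; 25 mM Tris pH 7.5, 10 mM MgCl2; 1 h reaction. ADP detected via antibody/orange tracer FP displacement; TG003 positive control.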
Assay [14] addresses Ubiquitin carboxyl-terminal hydrolase 1 (Homo sapiens) (UniProt O94782). In words: Inhibitors of USP1/UAF1: Pilot qHTS (AID 504865).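 Also: rhodamine fluorescence freed from ubiquitin-rhodamine substrate followed over time; top concentration of the series differs between compounds; % is scaled to controls: 0 for no effect and ±100 for the full control effect; nearly all actives have a fitted effect of over 35% in size.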 The method, boiled down: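 In 50mM HEPES pH 7.8 containing 0.5mM EDTA, 1mM TCEP, 0.1 mg/ml BSA and 0.01% Tween-20, 1nM USP1/UAF1 is exposed to compound for 15 min, then Ub-Rho (150nM final) is added and fluorescence is read over time.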
The nature of assay [15]: Primary qHTS for small molecule stabilizers of the endoplasmic reticulum resident proteome: Secreted ER Calcium Modulated Protein (SERCaMP) assay (AID 1508630). Also: % is scaled to controls: 0 for no effect and ±100 for the full control effect. The method, boiled down:
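The SH-SY5Y reporter protocol was run at 3 concentrations up to 38.3 uM (primary) or 11 concentrations (follow-up): 16 h compound, 100 nM thapsigargin for 4 h, then extracellular luciferase luminescence.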

Assay [16] can be described thus: qHTS Assay for Identification of Small Molecule Agonists for Hypoxia Response Element Signaling Pathway (AID 914; active = well fitted activation curve with a large enough effect in the signal ratio, with a control signal flat, not every such curve was filed as active; the % refers to the signal ratio; also: potency is read from the fitted curve at half-maximal effect). The settings on record: ME-180 (cervical carcinoma) HRE-bla reporter, beta-lactamase ratio, CoCl2, 17 h; activation: stronger effect = higher value. The essentials: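 qHTS titration; ME-180 HRE-bla cells; EC50 CoCl2 co-treatment, 17 h at 37 degrees Celsius; CCF4 dye, ex 405nm, em 460nm and 530nm; %Activity from ratio; AC50.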

The target of assay [17] is Dual specificity protein kinase CLK4 (Homo sapiens) (UniProt Q9HAZ1). In words: qHTS Assay for Inhibitors of CDC-like Kinase 4 (ADP-Glo Assay) (AID 1771). Also: % is scaled to controls: 0 for no effect and ±100 for the full control effect; nearly all actives have a fitted effect of over 70% in size. The method, boiled down: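 Compounds are pin-transferred onto substrate mix (100 uM RS peptide, 1 uM ATP), then 25 nM Clk4 is added. After 1 hr at room temperature, ADP-Glo reagent runs 45 min, detection reagent 30 min, then luminescence is read.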

Assay [18] has as its target Cytochrome P450 3A4 (Homo sapiens) (UniProt P08684). In words: qHTS Assay for Inhibitors and Substrates of Cytochrome P450 3A4 (AID 884). Also: % is scaled to controls: 0 for no effect and ±100 for the full control effect; nearly all actives have a fitted effect of over 50% in size. The method, boiled down:
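Luminescent readout of luciferin produced by CYP3A4 (20 nM) dealkylation of Luciferin-PPXE, 25 uM (its KM). NADPH-driven reaction ran 60 min at RT after 10 min compound preincubation; data scaled to 57 uM ketoconazole as 100% inhibition.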

The mark [19] stands for this setting: measured here: cell count channel max response.
Where [20] appears, read: measured here: lipid channel max response.

Sequence of Cytochrome P450 1A2 (Homo sapiens) (P05177 whole entry, looked up): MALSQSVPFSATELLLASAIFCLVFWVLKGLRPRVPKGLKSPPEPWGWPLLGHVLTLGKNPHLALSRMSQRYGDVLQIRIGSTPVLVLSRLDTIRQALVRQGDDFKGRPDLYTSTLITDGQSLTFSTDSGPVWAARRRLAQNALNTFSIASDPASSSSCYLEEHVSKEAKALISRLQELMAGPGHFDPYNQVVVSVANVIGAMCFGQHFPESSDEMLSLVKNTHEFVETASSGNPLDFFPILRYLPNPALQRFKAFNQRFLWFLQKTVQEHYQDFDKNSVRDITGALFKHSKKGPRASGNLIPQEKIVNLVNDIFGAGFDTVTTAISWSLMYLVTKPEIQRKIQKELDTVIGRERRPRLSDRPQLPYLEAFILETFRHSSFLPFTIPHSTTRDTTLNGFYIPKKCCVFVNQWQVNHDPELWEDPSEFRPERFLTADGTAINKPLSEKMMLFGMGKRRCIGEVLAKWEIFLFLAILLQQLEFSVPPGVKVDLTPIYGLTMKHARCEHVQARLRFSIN
Sequence of Dual specificity protein kinase CLK4 (Homo sapiens) (Q9HAZ1 whole entry, looked up): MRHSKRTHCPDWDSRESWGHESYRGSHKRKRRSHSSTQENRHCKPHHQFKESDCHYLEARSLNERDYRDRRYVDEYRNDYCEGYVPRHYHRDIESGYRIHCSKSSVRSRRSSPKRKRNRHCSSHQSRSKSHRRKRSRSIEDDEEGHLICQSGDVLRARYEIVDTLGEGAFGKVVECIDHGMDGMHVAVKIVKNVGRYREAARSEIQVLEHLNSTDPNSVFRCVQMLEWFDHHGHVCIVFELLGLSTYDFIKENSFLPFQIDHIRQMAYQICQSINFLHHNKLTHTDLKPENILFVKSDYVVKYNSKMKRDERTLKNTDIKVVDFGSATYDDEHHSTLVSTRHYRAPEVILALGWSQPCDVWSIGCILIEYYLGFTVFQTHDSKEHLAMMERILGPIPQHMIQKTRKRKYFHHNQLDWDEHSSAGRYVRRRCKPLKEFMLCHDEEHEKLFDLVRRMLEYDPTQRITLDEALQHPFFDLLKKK
Sequence of 3',5'-cyclic-AMP phosphodiesterase 4B (Homo sapiens) (Q07343 whole entry, looked up): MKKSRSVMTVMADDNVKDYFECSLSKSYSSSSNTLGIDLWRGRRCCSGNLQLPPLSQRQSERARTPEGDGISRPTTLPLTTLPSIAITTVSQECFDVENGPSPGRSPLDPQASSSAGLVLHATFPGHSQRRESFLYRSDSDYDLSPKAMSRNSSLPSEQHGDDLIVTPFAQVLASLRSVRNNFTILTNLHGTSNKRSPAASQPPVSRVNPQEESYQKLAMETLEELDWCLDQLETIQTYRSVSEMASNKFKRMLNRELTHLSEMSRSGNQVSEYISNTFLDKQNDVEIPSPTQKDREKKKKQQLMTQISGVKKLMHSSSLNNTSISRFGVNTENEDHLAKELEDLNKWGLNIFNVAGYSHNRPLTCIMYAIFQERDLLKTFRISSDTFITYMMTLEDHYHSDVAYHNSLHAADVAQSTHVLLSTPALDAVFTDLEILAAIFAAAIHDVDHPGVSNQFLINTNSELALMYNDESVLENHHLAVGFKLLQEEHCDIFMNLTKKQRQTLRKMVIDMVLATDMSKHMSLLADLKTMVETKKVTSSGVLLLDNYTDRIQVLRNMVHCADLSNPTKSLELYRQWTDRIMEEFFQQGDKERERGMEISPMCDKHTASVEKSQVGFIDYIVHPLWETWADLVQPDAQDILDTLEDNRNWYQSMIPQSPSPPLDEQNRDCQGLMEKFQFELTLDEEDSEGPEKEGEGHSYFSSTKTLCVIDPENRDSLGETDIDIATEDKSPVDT
Sequence of Glucocorticoid receptor (Homo sapiens) (P04150 whole entry, looked up, the tested form may be a part): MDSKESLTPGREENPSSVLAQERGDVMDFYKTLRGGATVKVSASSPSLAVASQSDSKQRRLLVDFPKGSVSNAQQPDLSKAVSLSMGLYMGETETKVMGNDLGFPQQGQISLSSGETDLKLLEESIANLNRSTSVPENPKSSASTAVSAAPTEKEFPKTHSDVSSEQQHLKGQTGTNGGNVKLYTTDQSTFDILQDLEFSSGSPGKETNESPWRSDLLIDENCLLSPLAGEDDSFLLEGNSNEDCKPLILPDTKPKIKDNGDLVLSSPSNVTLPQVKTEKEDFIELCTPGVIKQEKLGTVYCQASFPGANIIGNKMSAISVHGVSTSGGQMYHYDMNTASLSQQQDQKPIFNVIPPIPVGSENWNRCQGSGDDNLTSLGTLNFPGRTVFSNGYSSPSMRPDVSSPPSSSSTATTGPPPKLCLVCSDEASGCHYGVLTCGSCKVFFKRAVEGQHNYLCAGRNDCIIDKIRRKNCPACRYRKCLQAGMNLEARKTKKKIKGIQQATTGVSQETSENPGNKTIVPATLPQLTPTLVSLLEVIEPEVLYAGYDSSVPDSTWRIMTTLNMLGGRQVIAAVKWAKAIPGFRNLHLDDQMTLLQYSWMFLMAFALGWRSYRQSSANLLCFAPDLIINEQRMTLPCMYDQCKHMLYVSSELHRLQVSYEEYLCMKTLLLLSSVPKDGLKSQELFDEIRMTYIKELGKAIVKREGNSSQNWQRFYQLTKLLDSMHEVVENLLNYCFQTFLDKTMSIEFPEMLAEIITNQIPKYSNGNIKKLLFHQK
Sequence of Ubiquitin carboxyl-terminal hydrolase 1 (Homo sapiens) (O94782 whole entry, looked up): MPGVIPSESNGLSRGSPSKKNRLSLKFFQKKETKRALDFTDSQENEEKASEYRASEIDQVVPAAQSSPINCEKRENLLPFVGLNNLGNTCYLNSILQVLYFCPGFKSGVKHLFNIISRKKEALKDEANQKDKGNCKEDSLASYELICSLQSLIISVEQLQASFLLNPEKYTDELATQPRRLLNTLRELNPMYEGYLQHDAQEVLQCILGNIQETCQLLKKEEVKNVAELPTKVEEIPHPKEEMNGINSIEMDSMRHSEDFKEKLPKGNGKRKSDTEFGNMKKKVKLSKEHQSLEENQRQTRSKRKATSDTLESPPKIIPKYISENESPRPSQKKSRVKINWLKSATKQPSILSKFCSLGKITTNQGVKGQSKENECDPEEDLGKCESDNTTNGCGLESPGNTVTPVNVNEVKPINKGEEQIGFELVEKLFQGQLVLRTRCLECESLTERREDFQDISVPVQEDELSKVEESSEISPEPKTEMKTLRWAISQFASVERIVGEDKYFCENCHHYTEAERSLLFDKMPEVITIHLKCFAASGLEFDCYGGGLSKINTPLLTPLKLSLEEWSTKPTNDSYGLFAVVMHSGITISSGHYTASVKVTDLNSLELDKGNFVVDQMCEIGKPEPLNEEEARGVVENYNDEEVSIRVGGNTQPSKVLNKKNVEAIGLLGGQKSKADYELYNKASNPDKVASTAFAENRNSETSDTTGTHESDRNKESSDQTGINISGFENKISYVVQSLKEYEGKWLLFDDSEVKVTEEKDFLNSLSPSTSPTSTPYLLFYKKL
Sequence of Lysosomal acid glucosylceramidase (Homo sapiens) (P04062 whole entry, looked up): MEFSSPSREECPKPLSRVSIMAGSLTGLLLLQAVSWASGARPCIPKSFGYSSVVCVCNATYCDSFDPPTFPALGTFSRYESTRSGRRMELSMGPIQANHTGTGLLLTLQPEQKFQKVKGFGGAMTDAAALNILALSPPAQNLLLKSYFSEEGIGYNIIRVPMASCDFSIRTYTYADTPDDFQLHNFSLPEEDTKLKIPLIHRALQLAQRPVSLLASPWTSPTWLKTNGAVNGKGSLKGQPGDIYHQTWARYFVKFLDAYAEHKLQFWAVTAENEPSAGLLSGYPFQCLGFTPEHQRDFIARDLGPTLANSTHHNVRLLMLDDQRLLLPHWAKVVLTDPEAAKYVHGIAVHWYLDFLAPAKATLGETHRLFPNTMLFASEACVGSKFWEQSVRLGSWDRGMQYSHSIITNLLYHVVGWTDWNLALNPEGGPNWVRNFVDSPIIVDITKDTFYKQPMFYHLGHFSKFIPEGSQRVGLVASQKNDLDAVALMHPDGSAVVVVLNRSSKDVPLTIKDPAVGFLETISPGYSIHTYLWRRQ
Sequence of Cytochrome P450 3A4 (Homo sapiens) (P08684 whole entry, looked up): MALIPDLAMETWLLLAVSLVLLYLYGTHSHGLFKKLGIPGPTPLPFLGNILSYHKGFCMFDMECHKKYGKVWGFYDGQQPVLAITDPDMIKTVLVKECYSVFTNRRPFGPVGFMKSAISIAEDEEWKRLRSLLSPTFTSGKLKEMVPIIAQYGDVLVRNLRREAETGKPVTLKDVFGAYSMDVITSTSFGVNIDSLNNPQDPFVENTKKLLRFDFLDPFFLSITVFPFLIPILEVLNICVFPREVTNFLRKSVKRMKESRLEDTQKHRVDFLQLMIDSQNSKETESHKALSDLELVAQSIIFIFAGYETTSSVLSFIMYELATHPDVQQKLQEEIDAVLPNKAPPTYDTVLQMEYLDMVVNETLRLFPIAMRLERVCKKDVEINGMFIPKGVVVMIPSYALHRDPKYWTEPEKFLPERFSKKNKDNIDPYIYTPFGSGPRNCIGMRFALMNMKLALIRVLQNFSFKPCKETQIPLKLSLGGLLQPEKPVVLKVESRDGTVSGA

For the compound `Cn1c(=O)c(-c2ccccc2)nc2cncnc21`, the Potency in [1] was > 11.4 µM (inactive); in assay [3], 0.631 µM (active); in [6], > 9.22 µM (inactive); in assay [7], > 46 µM (inactive). Further, the activity change, negative = inhibition is -7.79% (inactive) in [2], -9.84% (inactive) in assay [4] and 6.1% (inactive) in assay [11]. Moreover, the activity, negative = inhibition in assay [5] was -4.68% (inactive). Besides, the result in assay [8] was inactive. The Potency entry in assay [9], in [10], in assay [12], in assay [13], in assay [14] and in [15] was “inactive” throughout. The results for the max response in [11] (setting [19]) and in assay [11] (setting [20]) were 8.5% and 16.6%, respectively.
On to `CCNc1ncc2nc(-c3ccc(OC)cc3)c(=O)n(C[C@H]3CCCO3)c2n1`, for which the Potency in assay [1] was > 11.4 µM (inactive); in assay [6], > 9.22 µM (inactive); in assay [7], > 46 µM (inactive). The activity change, negative = inhibition was -5.93% (inactive) in assay [2] and -3.19% (inactive) in assay [11]. The compound was classed as inactive in assay [8]. In addition, the max response was determined as 8.2% in [11] (setting [19]) and 0.991% in [11] (setting [20]). Further, the Potency entry in [12], in assay [13], in assay [14] and in assay [15] was “inactive” each time.
Consider `N#Cc1cccc(-c2nc3cnc(N4CCOCC4)nc3n(C3CC3)c2=O)c1`, for which the Potency in [3] was 2.51 µM (active); in assay [6] it was > 9.22 µM (inactive); in assay [7], > 46 µM (inactive); in [16], 3.16 µM (active). Moreover, the result in assay [8] was inactive. Also, the Potency result in assay [9], in assay [10], in assay [12], in assay [13], in assay [14] and in assay [15] was “inactive” each time. Moreover, the activity change, negative = inhibition in assay [11] is -2.2% (inactive). Further, the values for the max response in [11] (setting [19]) and in [11] (setting [20]) were 17.6% and 13.2%, respectively.
Take `COc1cccc(Cn2c(=O)c(-c3ccc(F)cc3)nc3cnc(N(C)C)nc32)c1`: the Potency in assay [1] is > 11.4 µM (inactive); in assay [6], > 9.22 µM (inactive); in assay [7] it was > 46 µM (inactive). In addition, the activity change, negative = inhibition was 12% (inactive) in assay [2], 9.76% (inactive) in assay [4] and 7.91% (inactive) in [11]. Further, in assay [5], the activity, negative = inhibition is -3.48% (inactive). Also, in assay [8], the call was inactive. The Potency entry in assay [9], in assay [12], in [13], in assay [14] and in assay [15] was “inactive” in each case. The max response in assay [11] (setting [19]) came to 20.9%; in [11] (setting [20]), 28.6%.
`CCNc1ncc2nc(-c3cc(F)cc(F)c3)c(=O)n(C)c2n1`: the Potency is > 11.4 µM (inactive) in assay [1]; 2 µM (active) in [3]; > 9.22 µM (inactive) in assay [6]; > 46 µM (inactive) in assay [7]; 3.16 µM (active) in assay [16]. In assay [8], the outcome was inactive. Further, in assay [11], the activity change, negative = inhibition was -1.81% (inactive). Further, the max response in assay [11] (setting [19]) is -4.13%; in assay [11] (setting [20]) it was -3.55%. The Potency result in assay [12], in [13], in assay [14] and in assay [15] was “inactive” throughout.
Turning to `COCCn1c(=O)c(-c2ccc(F)cc2)nc2cnc(N3CCOCC3)nc21`, the Potency in [1] is > 11.4 µM (inactive); in assay [3] it was 5.01 µM (active); in assay [6] it was > 9.22 µM (inactive); in assay [7], > 46 µM (inactive). The activity change, negative = inhibition in [2] is -9.35% (inactive); in assay [4] it was 16.8% (inactive); in assay [11], 1.75% (inactive). The activity, negative = inhibition in assay [5] was -13.8% (inactive). For the same compound, the call in [8] was inactive. The Potency entry in [9], in assay [17], in [13], in assay [14] and in assay [15] was “inactive” in each case. Besides, the results for the max response in assay [11] (setting [19]) and in assay [11] (setting [20]) were 15.7% and 16.8%, respectively.
On to `Cc1ccccc1-c1cc(N(C)C)ncn1`, for which the Potency is > 11.4 µM (inactive) in assay [1]; 2 µM (active) in [3]; > 46 µM (inactive) in [6]; > 46 µM (inactive) in assay [7]; 15.8 µM (active) in assay [10]. The figures for the activity change, negative = inhibition in assay [2], in [4] and in assay [11] were -2.87% (inactive), -0.723% (inactive) and 6.31% (inactive), respectively. Moreover, in assay [5], the activity, negative = inhibition is 7.1% (inactive). Also, the compound was called inactive in assay [8]. Also, the Potency result in assay [9], in assay [18], in assay [12], in assay [13], in assay [14] and in assay [15] was “inactive” in each case. Moreover, the results for the max response in assay [11] (setting [19]) and in [11] (setting [20]) were 20.2% and 26.4%, respectively.
